FBW7 act = activators of human E3 ligase FBW7; Q969H0; AlphaScreen FBW7–phospho-cyclin E peptide binding, activator screen; normalized activity (activation), % at 26.1 µM; 0.13% of 650,000 active; in the data active = normalized activity above about 1.9%;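 also: purified mutant Fbw7 with reduced substrate affinity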
MITF primary = inhibitors of human MITF. O75030. AlphaScreen MITF homodimerization, bead proximity signal. inhibition, % at 2.6 µM. 0.91% of 650,000 active; in the data active = inhibition above about 50%;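 also: 0% = vehicle wells with protein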
Target sequence (O75030 whole entry, looked up): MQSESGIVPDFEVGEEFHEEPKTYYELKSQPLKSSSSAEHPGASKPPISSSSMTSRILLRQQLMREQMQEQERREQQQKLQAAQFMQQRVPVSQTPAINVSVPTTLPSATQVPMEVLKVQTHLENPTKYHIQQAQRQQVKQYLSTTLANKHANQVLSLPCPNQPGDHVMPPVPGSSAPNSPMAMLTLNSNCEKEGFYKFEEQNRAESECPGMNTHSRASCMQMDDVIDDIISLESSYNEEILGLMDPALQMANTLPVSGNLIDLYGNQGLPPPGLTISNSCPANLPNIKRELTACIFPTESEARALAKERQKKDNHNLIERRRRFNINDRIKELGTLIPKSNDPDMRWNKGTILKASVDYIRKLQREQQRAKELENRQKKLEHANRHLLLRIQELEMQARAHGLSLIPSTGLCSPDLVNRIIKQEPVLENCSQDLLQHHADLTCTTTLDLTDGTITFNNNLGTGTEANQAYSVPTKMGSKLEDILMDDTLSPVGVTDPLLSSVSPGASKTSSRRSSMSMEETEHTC
GPR151 activ = activates the human receptor GPR151; activation, % at 11.2 µM; 1% of 650,000 active; PathHunter beta-arrestin GPR151 cells, luminescence; Q8TDV0; AID 1508602; in the data active = activation above about 4.9%;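 also: 0% = median of compound wells and 100% = cells with positive control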
TEAD-YAP block = TEAD-YAP interaction inhibition | HEK-TIYL cells, TEAD-Gal4/YAP UAS-luciferase luminescence | inhibition, % at 9.12 µM | 1.4% of 640,000 active; in the data active = inhibition above about 32%;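 also: 0% = median of test compound wells and 100% = reference inhibitor wells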
Active calls of the source: *. Rows were chosen to be rich in hits. Some 3.5% of all compounds tested hit in one or more screens of this group.

For CC(C)(C)c1nnc(N/N=C/c2ccccc2O)[nH]c1=O the results were FBW7 act -0.4, MITF primary 96.2*, GPR151 activ 1.1 and TEAD-YAP block 82.3*.
`CCc1nc(-n2nc(C)cc2N)c2c3c(sc2n1)CCC3` gave FBW7 act 0.0, MITF primary -3.6, GPR151 activ -2.4 and TEAD-YAP block -3.9.
`Cc1ccc2nc(-c3ccccc3Cl)cn2c1` gave FBW7 act -0.2, MITF primary -6.1, GPR151 activ -6.9 and TEAD-YAP block 93.2*.
`O=C(NCCc1ccc(O)cc1)c1cccc(-c2ccc(N3CCOCC3)nc2)n1` gave FBW7 act -0.1, MITF primary -2.3, GPR151 activ -1.4 and TEAD-YAP block 46.3*.
`CN(C(=O)CSc1nnnn1C)c1ccccc1` gave FBW7 act 0.1, MITF primary -7.1, GPR151 activ -0.1 and TEAD-YAP block 4.0.
O=C(Nc1cc(Cl)ccc1O)c1ccc(Cl)c(C(=O)c2ccc(Cl)cc2)c1 was read as FBW7 act 0.3, MITF primary 16.3, GPR151 activ -0.6 and TEAD-YAP block 32.7*.
For O=C(O)CCNc1cc(N2CCC3(CC2)OCCO3)c2noc3c2c1C(=O)c1ccccc1-3 the results were FBW7 act -0.5, MITF primary 62.8*, GPR151 activ -2.1 and TEAD-YAP block 25.5.
`CCCCCCS(=O)(=O)Nc1ccc(C(=O)OCC)cc1` gave FBW7 act 0.0, MITF primary -0.3, GPR151 activ -0.3 and TEAD-YAP block -0.2.
Screening C[C@@H]1CN(C(=O)Nc2cccc(Nc3nccc(-c4ccc(N5CCC(O)CC5)c(C#N)c4)n3)c2)C[C@H](C)O1 returned FBW7 act 0.6, MITF primary 14.5, GPR151 activ -0.7 and TEAD-YAP block 39.8*.
`COc1cc(Sc2ccccc2[N+](=O)[O-])ccc1N` gave FBW7 act -0.3, MITF primary 1.2, GPR151 activ -0.7 and TEAD-YAP block 45.5*.
`CN(C)c1ccc(CN2CCN(CCO)CC2)cc1` gave FBW7 act -0.4, MITF primary 76.9*, GPR151 activ 1.1 and TEAD-YAP block -5.5.
`CCc1ccc(Nc2nc(-c3sc(C)nc3C)cs2)cc1` gave FBW7 act 0.4, MITF primary 12.0, GPR151 activ -1.9 and TEAD-YAP block 47.3*.
`COc1ccc(O)c(/C=N/n2c(C)csc2=NC(C)C)c1` gave FBW7 act 0.0, MITF primary 24.4, GPR151 activ -1.7 and TEAD-YAP block 41.4*.
For CCCC1(CCC)NC(=O)N(Cn2nnc3ccccc3c2=O)C1=O the results were FBW7 act 0.0, MITF primary 5.1, GPR151 activ -0.7 and TEAD-YAP block -1.3.
`O=C1NC(=S)N(c2ccccc2)C(=O)/C1=C\c1ccoc1` gave FBW7 act 0.1, MITF primary 71.3*, GPR151 activ 1.4 and TEAD-YAP block 3.3.
Screening COc1cc(OC)cc(-c2cc3nc(C)c(CCC(=O)O)c(C)n3n2)c1 returned FBW7 act 0.0, MITF primary 5.1, GPR151 activ 1.5 and TEAD-YAP block 55.6*.
For COc1cc(NC(=O)c2ccccc2)c(Cl)cc1N=NC1=C(O)CC(C)(C)CC1=O the results were FBW7 act 0.1, MITF primary 9.1, GPR151 activ -1.6 and TEAD-YAP block -3.2.
For COc1ccc(-c2nn(C(C)=O)c(=S)n2C)cc1 the results were FBW7 act -0.1, MITF primary -12.9, GPR151 activ 0.4 and TEAD-YAP block -17.1.
O=C(c1nn2c(c1Cl)NC(c1ccc(Cl)cc1)CC2C(F)(F)F)N1CCCCCC1 (centres undefined) was read as FBW7 act 0.1, MITF primary 3.8, GPR151 activ 1.0 and TEAD-YAP block 22.9.
`COc1cc(CN2CCC3(C=Cc4ccccc43)CC2)cc2c1OCO2` gave GPR151 activ -1.2.
Screening COCCNC(=O)/C(C#N)=C/c1c(Oc2cc(C)cc(C)c2)nc2c(C)cccn2c1=O returned FBW7 act -0.1, MITF primary 18.9, GPR151 activ -1.2 and TEAD-YAP block 6.1.
For Cc1ccc(N(CC(=O)NC2CCCC2)C(=O)CCC(=O)Nc2nccs2)cc1 the results were FBW7 act 0.5, MITF primary 4.8, GPR151 activ -0.2 and TEAD-YAP block -1.8.
`COc1ccccc1/C=C/C(=O)Nc1ccc2[nH]ncc2c1` gave FBW7 act -0.2, MITF primary -5.5, GPR151 activ -0.3 and TEAD-YAP block 34.9*.
COC(=O)c1cn[nH]c1NC(=S)Nc1ccc(Br)cc1 was read as FBW7 act -0.1, MITF primary -4.2, GPR151 activ -0.4 and TEAD-YAP block 38.6*.
O=C(Nc1ccc2c(c1)CN(C(=O)C1CCOC1)CC2)c1ccccc1Cl (centres undefined) was read as FBW7 act 0.2, MITF primary 7.5, GPR151 activ 0.2 and TEAD-YAP block 51.4*.
For CCn1c(C)nc2cc(CO)ccc21 the results were FBW7 act 0.4, MITF primary 9.6, GPR151 activ 1.1 and TEAD-YAP block -6.1.
NNC(=O)/C(=C/c1ccc2c(c1)OCO2)NC(=O)c1ccccc1Cl was read as FBW7 act 0.0, MITF primary 6.0, GPR151 activ 0.8 and TEAD-YAP block -1.8.
For Oc1ccc(CCNc2nc(Nc3ccccn3)nc3c2ncn3C2CCCCC2)cc1 the results were FBW7 act -0.1, MITF primary 3.9, GPR151 activ 2.3 and TEAD-YAP block 17.8.
`CCc1nnc(NC(=O)c2sc3nc4c(cc3c2N)CCC4)s1` gave FBW7 act 0.2, MITF primary 1.1, GPR151 activ -1.3 and TEAD-YAP block -75.6.
O=C(CCl)N(Cc1cccs1)C1CCS(=O)(=O)C1 (centres undefined) was read as FBW7 act -0.1, MITF primary 3.4, GPR151 activ -1.4 and TEAD-YAP block 59.6*.
Screening CCN(CC)c1ccc(/C=N/NC(=O)c2cc(C)oc2C)c(O)c1 returned FBW7 act -1.1, MITF primary 9.8, GPR151 activ -4.1 and TEAD-YAP block 53.4*.
For COc1ccc(NCc2ccc(SC)cc2)cc1OC the results were FBW7 act -0.2, MITF primary -18.3, GPR151 activ -0.9 and TEAD-YAP block -5.2.
`CSc1ccc(-c2cc(=O)c3cc(O)ccc3o2)cc1` gave FBW7 act -0.2, MITF primary -5.0, GPR151 activ -2.7 and TEAD-YAP block 44.0*.
For COc1ccc(S(=O)(=O)Nc2ccc3c(c2)OCCO3)cc1Br the results were FBW7 act -0.2, MITF primary -2.7, GPR151 activ 0.3 and TEAD-YAP block 0.0.
`NC(N)=NC(N)=Nc1cccc([N+](=O)[O-])c1` gave FBW7 act 0.0, MITF primary 4.6, GPR151 activ 0.6 and TEAD-YAP block -4.3.

Bioassay records deposited in PubChem by The Scripps Research Institute Molecular Screening Center.
